{
  "source": "PubChem BioAssay (NCI)",
  "note": "Compounds without any hit were thinned out: in the full panel of roughly 83,000, 20% have a hit.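 Activity criterion: percent growth below 10, measured after cells in 96-well plates were exposed to a single compound concentration for 48 hours.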 Unmarked numbers belong to inactive results. Activity calls are given as the source filed them.",
  "data": [
    {"system": "HS 578T breast", "test": "NCI-60 one-dose screen, 48 h (100 = growth as untreated, 0 = no growth, -100 = all killed)", "conditions": "10 µM unless noted", "protocol": "Growth inhibition of the HS 578T human tumor cell line is measured as a screen for anti-cancer activity. Cells are grown in 96 well plates and exposed to the test compound for 48 hours. Compounds are tested at a single concentration, which is 10^-5 M for most compounds. The reported endpoint is percent growth (GI% or GIPRCNT), where numbers from 0 - 100% represent growth inhibition, and numbers from -100% - 0 represent cell death. For example, a value of 40 represents 60% growth inhibition. A value of 0 means no net growth occurred over the course of the experiment. A value of -40 indicates 40% of cells at the beginning of the experiment died by the end of the experiment. A value of -100 means all cells are dead at the end of the experiment.\nNCI-60 Human Tumor Cell Lines Screen was performed using the standard one-dose NCI protocol, which is described in more detail at https://dtp.cancer.gov/discovery_development/nci-60/default.htm.\nCompounds with GIPRCNT values below 10 were considered active. Activity score was based on GIPRCNT using the following formula: […]\nScore is 0 for GIPRCNT values of 100 or above, 50 for GIPRCNT values of 0, and 100 for GIPRCNT values of -100.", "values": [
      {"smiles": "CCCCOS(=O)(=O)c1ccccc1", "growth": "107%"},
      {"smiles": "Cc1cc(C)c(C#N)c(Sc2nc(C)c([N+](=O)[O-])c(C)c2C#N)n1", "growth": "118%"},
      {"smiles": "CC(C)=C1C=C2CC[C@@H]3[C@](C)(CCC[C@@]3(C)C(=O)O)[C@H]2CC1", "growth": "110%"},
      {"smiles": "CCCCCCCCCCCC[n+]1ccccc1", "note": "(tested in a mixture with another compound)", "growth": "-28.7% (active)"},
      {"smiles": "Nc1nc2ncc(CNc3ccc(C(=O)NC(CCC(=O)NC(CCC(=O)NC(CCC(=O)NC(CCC(=O)NC(CCC(=O)O)C(=O)O)C(=O)O)C(=O)O)C(=O)O)C(=O)O)cc3)nc2c(=O)[nH]1", "note": "(stereo not given)", "growth": "90.1%"},
      {"smiles": "CCCC[n+]1c(/C=C\\c2c(OC)cc(OC)cc2OC)ccc2ccccc21", "growth": "16.4%"},
      {"smiles": "NC(CS/C(Cl)=C/Cl)C(=O)O", "note": "(stereo not given)", "growth": "104%"},
      {"smiles": "C/C(=N\\NC(=S)N1CC2CCC(CC2)C1)c1ccccn1", "growth": "16.3%"},
      {"smiles": "N=C(N)Sc1cccc[n+]1[O-]", "growth": "82.9%"},
      {"smiles": "Oc1ccccc1N=Cc1ccccc1", "growth": "108%"},
      {"smiles": "CN(C)c1ccc(C(=C2C=CC(=[N+](C)C)C=C2)c2ccc(N(C)C)cc2)cc1", "growth": "1.62% (active)"},
      {"smiles": "COC(=O)c1nc(=S)[nH]c(C(=O)OC)c1C(=O)c1ccc(Cl)c(Cl)c1", "growth": "102%"},
      {"smiles": "O=C1C(=O)c2cccnc2-c2ncccc21", "growth": "-47.5% (active)"},
      {"smiles": "CCCCC(C=O)(C=C=C(C)C)CC", "note": "(stereo not given)", "growth": "112%"},
      {"smiles": "O=[N+]([O-])/C(=C/c1ccccc1)c1ccccc1", "growth": "110%"},
      {"smiles": "CCCCCCN(CCCCCC)CCCNc1nccc2ccccc12", "growth": "12.4%"},
      {"smiles": "CCCCCCCCCCCCN1C(C)=CS/C1=C\\C=C\\c1scc(C)[n+]1CCCCCCCCCCCC", "growth": "76.6%"},
      {"smiles": "CCCCCCCCCCCCCCCCCC[S+](C)CC", "note": "(stereo not given)", "growth": "35.9%"},
      {"smiles": "COc1cccc2c1C(=O)c1c(O)c3c(c(O)c1C2=O)C[C@@](O)(C(=O)CO)C[C@@H]3OC1CC(OC(C)=O)C(OC(C)=O)C(C)O1", "note": "(stereo not given in full)", "growth": "-10.9% (active)"},
      {"smiles": "Oc1c(C(Nc2ccccc2)c2ccccc2)ccc2cccnc12", "note": "(stereo not given)", "growth": "70.4%"},
      {"smiles": "NC(=S)N/N=C\\c1nccc2c(C(F)(F)F)cccc12", "growth": "54.3%"},
      {"smiles": "O=[N+]([O-])c1ccc2c(c1)Cc1ccccc1-2", "growth": "102%"},
      {"smiles": "CC1CC(C)(C)OB(OC(C)CC(C)(C)OB2OC(C)CC(C)(C)O2)O1", "note": "(stereo not given)", "growth": "121%"},
      {"smiles": "CCC(C)(O)Cc1ccc(Cl)cc1", "note": "(stereo not given)", "growth": "108%"},
      {"smiles": "Clc1ccccc1C(c1ccccc1)(c1ccccc1)n1ccnc1", "growth": "58.2%"},
      {"smiles": "O=C(c1ccccc1)c1cc2ccccc2oc1=O", "growth": "90.6%"},
      {"smiles": "Cc1ccc(NC2=CC(=O)C(=O)c3ccccc32)cc1", "growth": "16.3%"},
      {"smiles": "CN(C)c1ccc(/C=C/c2nccc3ccccc23)cc1", "growth": "94.1%"},
      {"smiles": "CC(C)Nc1ccc(Nc2ccc(NC(C)C)cc2)cc1", "growth": "73.4%"},
      {"smiles": "O=C1C=CC(O)=CC1=P(c1ccccc1)(c1ccccc1)c1ccccc1", "growth": "83.2%"},
      {"smiles": "CN(C)CCSC1=Nc2ccc(Cl)cc2C(c2ccccc2Cl)N(C)C1", "note": "(stereo not given)", "growth": "24.2%"},
      {"smiles": "CCN(CC)CC(O)CNc1ccc(NCC2CO2)c2c1C(=O)c1ccccc1C2=O", "note": "(stereo not given)", "growth": "-40.4% (active)"},
      {"smiles": "CCOc1ccc(C(C[N+](=O)[O-])Sc2ccccc2N)cc1", "note": "(stereo not given)", "growth": "43.6%"},
      {"smiles": "C/C=C/c1cc2c(c(=O)o1)C(=O)[C@@H](O)[C@H](C)O2", "growth": "93.4%"},
      {"smiles": "CCOc1ccc(C(CN2CCOCC2)C(C)=O)cc1OC", "note": "(stereo not given)", "growth": "97.7%"},
      {"smiles": "CCN1/C(=C/C(C)=C/c2sc3ccc4ccccc4c3[n+]2CC)Sc2ccc3ccccc3c21", "growth": "-66.8% (active)"},
      {"smiles": "Nc1ccc(-c2ccc(N)c(S(=O)(=O)O)c2)cc1S(=O)(=O)O", "growth": "113%"},
      {"smiles": "CC1(C)OC2C(COC(c3ccccc3)(c3ccccc3)c3ccccc3)OC(c3c[nH]c4c(N)ncnc34)C2O1", "note": "(stereo not given)", "growth": "77.5%"},
      {"smiles": "CC1(C)CCCC2=C1C(=O)N(SC(Cl)(Cl)Cl)C2=O", "growth": "102%"},
      {"smiles": "Cc1nn(CCO)c(C)c1N=[N+]([O-])c1c(C)nn(CCO)c1C", "growth": "103%"}
    ]}
  ]
}
